# Test results published in PubChem BioAssay (EPA / NIEHS).
# Calls of active or inactive are those of the source. Rule for the calls: active = hit-call score of the fitted dose curve at least 0.9, where 1 is the maximum; inactive = score below 0.9.
# Key:
# [1] = ATG_GRE_CIS: Attagene CIS-FACTORIAL HepG2 Assay for human Glucocorticoid Response Elements (GRE) (AID 2282947); details: HepG2 GRE cis-reporter, Attagene multiplex mRNA; actives raise or lower the signal
# Method in brief: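 Fluorescence intensity of reporter-specific cDNA fragments, separated by capillary electrophoresis, provides the signal. Constructs carry cis-regulating promoters in transiently transfected HepG2 liver cells; 24 h incubation; fitting is bidirectional against DMSO.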
# [2] = ATG_ISRE_CIS: Attagene CIS-FACTORIAL HepG2 Assay for human Interferon Regulatory Factor 1 (IRF1) binding to an Interferon-Stimulated Response Element (ISRE) (AID 2282948); details: HepG2 ISRE cis-reporter (Attagene), mRNA transcription readout; actives raise or lower the signal
# Method in brief: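 Endogenous transcription factor activity read as reporter transcript abundance via RT-PCR and capillary electrophoresis. HepG2 cells transiently transfected, 24 h chemical exposure. Gain or loss fitted against DMSO baseline.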
# [3] = ATG_M_32_CIS: Attagene CIS-FACTORIAL HepG2 Assay for M32 Transcription Factor (Internal Marker) (AID 2282949); details: HepG2 Attagene cis-factorial M32 reporter, mRNA; actives raise or lower the signal;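 note: background control marker of the multiplexed CIS panel rather than a real target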
# Method in brief: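 HepG2 human liver cells transiently transfected with cis-promoter-driven multiple reporter transcription units, dosed 24 h. Reporter mRNA quantified by RT-PCR, FAM-labelled primer extension, HpaI digest and capillary electrophoresis; bidirectional fit versus DMSO baseline.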
# [4] = ATG_M_06_CIS: Attagene CIS-FACTORIAL HepG2 Assay for M06 Transcription Factor (Internal Marker) (AID 2282950); details: HepG2 Attagene CIS-FACTORIAL M06 internal marker reporter; actives raise or lower the signal
# Method in brief: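 Internal background marker within multiplexed cis-reporter HepG2 system. Cells transiently transfected, dosed 24 h; reporter mRNA measured by RT-PCR, HpaI digestion and capillary electrophoresis. Bidirectional fit relative to DMSO.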
# [5] = molecular target: Hypoxia-inducible factor 1-alpha (Homo sapiens) (UniProt Q16665); experiment: ATG_HIF1a_CIS: Attagene CIS-FACTORIAL HepG2 Assay for human Hypoxia Inducible Factor 1 (HIF1A) (AID 2282951); details: HepG2 Attagene cis-factorial HIF1a reporter transcription; actives raise or lower the signal
# Method in brief: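 Cis-element reporter constructs were transiently transfected into HepG2 cells, which were treated for 24 h; reporter RNA was reverse-transcribed, amplified, labelled and resolved by capillary electrophoresis.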
# [6] = molecular target: Hepatocyte nuclear factor 6 (Homo sapiens) (UniProt Q9UBC0); experiment: ATG_HNF6_CIS: Attagene CIS-FACTORIAL HepG2 Assay for human Hepatocyte Nuclear Factor 6 (HNF6) (AID 2282952); details: HepG2 Attagene cis-factorial HNF6 reporter transcription; actives raise or lower the signal
# Method in brief: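 Endogenous factor activity read in transiently transfected HepG2 via promoter-regulated reporter transcripts. RNA harvested 24 h post-dosing, reverse-transcribed, PCR-amplified, FAM-labelled, HpaI-digested and resolved by capillary electrophoresis; fitted in both directions against DMSO.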
# [7] = molecular target: Heat shock factor protein 1 (Homo sapiens) (UniProt Q00613); experiment: ATG_HSE_CIS: Attagene CIS-FACTORIAL HepG2 Assay for human Heat Shock Transcription Factor 1 (HSE) (AID 2282953); details: HepG2 HSE cis-reporter, Attagene RNA transcription; actives raise or lower the signal
# Method in brief: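 HepG2 cells transfected with cis-promoter reporter units sensing endogenous transcription factor activity; reporter mRNA quantified 24 h post-dose by RT-PCR and capillary electrophoresis of 6-FAM-labelled products. Bidirectional fitting against DMSO.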
# [8] = ATG_MRE_CIS: Attagene CIS-FACTORIAL HepG2 Assay for human Metal Responsive Element (MRE) (AID 2282954); details: HepG2 MRE cis-reporter transcription, Attagene multiplex; actives raise or lower the signal
# Method in brief: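 Measured here is mRNA induction from an MRE cis-element reporter in HepG2 after 24 h, quantified by fluorescence of labelled RT-PCR products on capillary electrophoresis; gain- and loss-of-signal fits use DMSO as baseline.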
# [9] = ATG_PBREM_CIS: Attagene CIS-FACTORIAL HepG2 Assay for human Phenobarbital-responsive Enhancer Module (PBREM) (AID 2282955); details: HepG2 PBREM cis-reporter, Attagene multiplexed transcription; actives raise or lower the signal
# Method in brief: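 Multiplexed cis-reporter readout in human hepatoma HepG2 cells; PBREM-regulated transcript quantified after 24 h exposure by fluorescent RT-PCR fragment analysis. Signal changes up or down fitted relative to DMSO.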
# [10] = molecular target: Paired box protein Pax-6 (Homo sapiens) (UniProt P26367); experiment: ATG_Pax6_CIS: Attagene CIS-FACTORIAL HepG2 Assay for human Paired Box 6 (PAX6) (AID 2282956); details: HepG2 CIS-FACTORIAL PAX6 reporter transcription, RNA readout; actives raise or lower the signal
# Method in brief: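 Read-out is reporter transcript level, measured by RT-PCR with fluorescent primer extension and capillary electrophoresis after 24 h dosing of transfected HepG2 cells. Activity in either direction fitted relative to DMSO control.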
# [11] = ATG_PXRE_CIS: Attagene CIS-FACTORIAL HepG2 Assay for human Pregnane X Receptor Element (PXRE) (AID 2282957); details: HepG2 Attagene CIS-FACTORIAL PXRE reporter, mRNA; actives raise or lower the signal
# Method in brief: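 Reporter transcripts under endogenous PXR-responsive cis-regulation quantified from total RNA of transfected HepG2 cells 24 h post-dosing, via RT-PCR with fluorescent primer extension and capillary electrophoresis. Gain or loss of signal fitted against DMSO baseline.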
# [12] = ATG_PPRE_CIS: Attagene CIS-FACTORIAL HepG2 Assay for human Peroxisome Proliferator-activated Response Element (PPRE) (AID 2282958); details: HepG2 PPRE cis-element reporter, Attagene transcription factor profiling; actives raise or lower the signal
# Method in brief: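 DMSO served as negative control and baseline for bidirectional curve fitting. Signal came from PPRE-regulated reporter mRNA in HepG2 cells, measured 24 h post-dosing by RT-PCR, 6-FAM primer extension and capillary electrophoresis.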
# [13] = ATG_RORE_CIS: Attagene CIS-FACTORIAL HepG2 Assay for human RAR-related Orphan Receptor Element (RORE) (AID 2282959); details: HepG2 Attagene cis-factorial RORE reporter, mRNA; actives raise or lower the signal
# Method in brief: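 Transfect HepG2 with MRTUs; treat 24 h; extract RNA; RT with oligo(dT); PCR with reporter-specific primers; 6-FAM primer extension; HpaI digest 2 h at 37 C; capillary electrophoresis. Fit vs DMSO, bidirectional.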
# [14] = ATG_Sox_CIS: Attagene CIS-FACTORIAL HepG2 Assay for human SRY-box transcription factor (SOX) (AID 2282960); details: HepG2 Attagene cis-factorial SOX reporter, mRNA; actives raise or lower the signal
# Method in brief: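 Fluorescence-labelled cDNA fragments from reporter transcripts, sized by CE, give the signal. Cells: HepG2, transiently transfected with cis-regulated reporter units. Exposure 24 h; DMSO negative control; bidirectional curve fitting.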
# [15] = molecular target: Transcription factor Sp1 (Homo sapiens) (UniProt P08047); experiment: ATG_Sp1_CIS: Attagene CIS-FACTORIAL HepG2 Assay for human Specificity Protein 1 (Sp1) (AID 2282961); details: HepG2 Sp1 cis-reporter transcription, actives raise or lower the signal
# Method in brief: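 Chemicals are dosed onto HepG2 cells transfected with multiple cis-promoter reporter constructs, and after 24 h reporter RNA is reverse-transcribed, PCR-amplified and resolved by capillary electrophoresis for fluorescence quantitation; activity is scored up or down against DMSO.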
# [16] = ATG_SREBP_CIS: Attagene CIS-FACTORIAL HepG2 Assay for human Sterol Regulatory Element Binding (SREBP) (AID 2282962); details: HepG2 Attagene cis-factorial SREBP reporter, mRNA; actives raise or lower the signal
# Method in brief: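 Endogenous SREBP activity read as cis-element-driven reporter transcript in transiently transfected HepG2, 24 h post-dosing; quantified via RT-PCR plus capillary electrophoresis of fluorescent fragments. Gain or loss of signal fitted relative to DMSO baseline.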
# [17] = molecular target: Signal transducer and activator of transcription 3 (Homo sapiens) (UniProt P40763); experiment: ATG_STAT3_CIS: Attagene CIS-FACTORIAL HepG2 Assay for human Signal Transducer and Activator of Transcription 3 (STAT3) (AID 2282963); details: HepG2, Attagene cis-factorial STAT3 reporter transcription; actives raise or lower the signal
# Method in brief: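 Fluorescence intensity of 6-FAM-labelled reporter fragments, separated by capillary electrophoresis after RT-PCR, gave the signal. Cells were HepG2 transfected with cis-element reporter units and treated 24 h; fitting was bidirectional relative to DMSO.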
# [18] = ATG_TA_CIS: Attagene CIS-FACTORIAL HepG2 Assay for human TA Basal Promoter (AID 2282964); details: HepG2 Attagene CIS-factorial TA basal promoter reporter; actives raise or lower the signal
# Method in brief: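 HepG2 cells transiently transfected with multiple reporter units under cis promoter elements, reporting endogenous transcription factor activity; this endpoint tracks the TA basal promoter as background control. Reporter mRNA after 24 h dosing measured by RT-PCR/capillary electrophoresis; bidirectional fits versus DMSO.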
# [19] = ATG_TCF_b_cat_CIS: Attagene CIS-FACTORIAL HepG2 Assay for human T-Cell-Factor with beta-catenin (TCF/b-cat) (AID 2282965); details: HepG2 TCF/beta-catenin cis-reporter transcription, actives raise or lower the signal
# Method in brief: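 Cells of the HepG2 line carry transiently transfected reporter units whose promoters respond to endogenous factors. Twenty-four hours post-dosing, reporter mRNA induction is measured by fluorescent RT-PCR and capillary electrophoresis, with DMSO as baseline.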
# [20] = ATG_TAL_CIS: Attagene CIS-FACTORIAL HepG2 Assay for human TAL Basal Promoter (AID 2282966); details: HepG2 Attagene cis-factorial TAL promoter reporter; actives raise or lower the signal;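 note: background control endpoint measuring basal TAL promoter reporter mRNA not a specific factor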
# Method in brief: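 Background-control endpoint: basal TAL promoter reporter transcripts in transiently transfected HepG2, measured 24 h after dosing. Read-out by RT-PCR with fluorescent primer extension and capillary electrophoresis; gain or loss of signal fitted relative to DMSO.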
# Chain of Heat shock factor protein 1 (Homo sapiens) (Q00613 whole entry, looked up): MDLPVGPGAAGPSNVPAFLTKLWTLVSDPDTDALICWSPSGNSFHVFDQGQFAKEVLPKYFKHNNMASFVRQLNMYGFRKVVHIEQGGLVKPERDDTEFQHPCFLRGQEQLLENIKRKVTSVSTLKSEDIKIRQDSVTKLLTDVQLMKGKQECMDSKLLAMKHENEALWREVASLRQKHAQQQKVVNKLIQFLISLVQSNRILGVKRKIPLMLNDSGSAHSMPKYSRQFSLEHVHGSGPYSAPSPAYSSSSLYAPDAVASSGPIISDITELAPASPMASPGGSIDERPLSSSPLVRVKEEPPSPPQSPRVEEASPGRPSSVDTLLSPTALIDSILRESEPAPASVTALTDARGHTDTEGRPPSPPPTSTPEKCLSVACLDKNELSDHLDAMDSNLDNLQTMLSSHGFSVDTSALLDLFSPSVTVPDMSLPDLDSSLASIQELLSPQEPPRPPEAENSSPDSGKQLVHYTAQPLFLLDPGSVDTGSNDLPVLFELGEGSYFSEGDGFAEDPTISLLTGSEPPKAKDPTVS
# Chain of Hepatocyte nuclear factor 6 (Homo sapiens) (Q9UBC0 whole entry, looked up): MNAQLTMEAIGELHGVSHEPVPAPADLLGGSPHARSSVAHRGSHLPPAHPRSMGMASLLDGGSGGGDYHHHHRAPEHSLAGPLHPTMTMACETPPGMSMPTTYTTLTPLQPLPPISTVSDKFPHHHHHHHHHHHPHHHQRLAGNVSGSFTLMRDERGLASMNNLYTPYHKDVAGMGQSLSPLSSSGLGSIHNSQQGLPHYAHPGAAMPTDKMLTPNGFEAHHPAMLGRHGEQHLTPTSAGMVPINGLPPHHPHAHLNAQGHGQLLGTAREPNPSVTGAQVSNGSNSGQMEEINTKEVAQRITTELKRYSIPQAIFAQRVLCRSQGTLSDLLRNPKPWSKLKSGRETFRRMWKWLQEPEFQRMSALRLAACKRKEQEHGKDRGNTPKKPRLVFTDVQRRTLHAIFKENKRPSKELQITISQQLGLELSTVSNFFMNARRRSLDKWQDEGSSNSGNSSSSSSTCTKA
# Chain of Transcription factor Sp1 (Homo sapiens) (P08047 whole entry, looked up): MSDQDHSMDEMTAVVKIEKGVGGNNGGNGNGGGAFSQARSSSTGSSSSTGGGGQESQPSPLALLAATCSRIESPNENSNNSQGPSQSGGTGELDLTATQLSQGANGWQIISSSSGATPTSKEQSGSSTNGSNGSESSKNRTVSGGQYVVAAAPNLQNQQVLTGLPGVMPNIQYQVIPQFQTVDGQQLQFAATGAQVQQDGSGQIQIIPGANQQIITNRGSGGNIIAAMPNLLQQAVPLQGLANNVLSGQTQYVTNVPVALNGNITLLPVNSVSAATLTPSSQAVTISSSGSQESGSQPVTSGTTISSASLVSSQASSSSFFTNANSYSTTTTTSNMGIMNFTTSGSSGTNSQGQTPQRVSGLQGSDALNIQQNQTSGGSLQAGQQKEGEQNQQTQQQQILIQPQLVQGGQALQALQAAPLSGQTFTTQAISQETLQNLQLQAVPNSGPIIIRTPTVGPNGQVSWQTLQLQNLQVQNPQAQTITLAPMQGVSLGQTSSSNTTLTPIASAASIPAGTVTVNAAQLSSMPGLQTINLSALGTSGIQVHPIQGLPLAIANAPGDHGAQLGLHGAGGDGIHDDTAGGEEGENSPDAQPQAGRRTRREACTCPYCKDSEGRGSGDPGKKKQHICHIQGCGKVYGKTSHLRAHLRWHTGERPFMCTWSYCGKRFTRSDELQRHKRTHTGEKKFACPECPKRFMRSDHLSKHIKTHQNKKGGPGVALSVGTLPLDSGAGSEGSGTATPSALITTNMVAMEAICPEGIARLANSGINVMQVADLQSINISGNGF
# Chain of Signal transducer and activator of transcription 3 (Homo sapiens) (P40763 whole entry, looked up, the tested form may be a part): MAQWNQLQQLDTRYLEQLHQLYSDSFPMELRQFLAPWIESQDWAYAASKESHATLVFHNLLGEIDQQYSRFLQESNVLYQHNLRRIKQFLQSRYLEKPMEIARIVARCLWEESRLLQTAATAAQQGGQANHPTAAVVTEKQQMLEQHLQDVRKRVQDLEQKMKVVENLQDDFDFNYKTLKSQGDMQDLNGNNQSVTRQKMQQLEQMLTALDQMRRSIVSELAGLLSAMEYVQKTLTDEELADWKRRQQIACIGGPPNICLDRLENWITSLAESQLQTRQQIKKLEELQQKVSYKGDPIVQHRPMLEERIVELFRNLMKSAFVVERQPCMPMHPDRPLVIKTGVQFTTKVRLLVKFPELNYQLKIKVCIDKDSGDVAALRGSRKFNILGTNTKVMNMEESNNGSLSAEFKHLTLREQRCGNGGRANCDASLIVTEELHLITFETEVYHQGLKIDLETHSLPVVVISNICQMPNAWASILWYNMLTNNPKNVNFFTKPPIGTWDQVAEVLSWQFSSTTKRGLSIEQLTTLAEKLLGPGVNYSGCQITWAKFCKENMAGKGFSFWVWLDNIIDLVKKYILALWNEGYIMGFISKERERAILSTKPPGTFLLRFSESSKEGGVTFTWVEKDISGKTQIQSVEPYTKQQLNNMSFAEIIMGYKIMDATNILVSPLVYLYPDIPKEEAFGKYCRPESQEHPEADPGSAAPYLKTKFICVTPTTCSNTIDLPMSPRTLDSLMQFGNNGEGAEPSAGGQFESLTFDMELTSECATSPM
# Chain of Hypoxia-inducible factor 1-alpha (Homo sapiens) (Q16665 whole entry, looked up): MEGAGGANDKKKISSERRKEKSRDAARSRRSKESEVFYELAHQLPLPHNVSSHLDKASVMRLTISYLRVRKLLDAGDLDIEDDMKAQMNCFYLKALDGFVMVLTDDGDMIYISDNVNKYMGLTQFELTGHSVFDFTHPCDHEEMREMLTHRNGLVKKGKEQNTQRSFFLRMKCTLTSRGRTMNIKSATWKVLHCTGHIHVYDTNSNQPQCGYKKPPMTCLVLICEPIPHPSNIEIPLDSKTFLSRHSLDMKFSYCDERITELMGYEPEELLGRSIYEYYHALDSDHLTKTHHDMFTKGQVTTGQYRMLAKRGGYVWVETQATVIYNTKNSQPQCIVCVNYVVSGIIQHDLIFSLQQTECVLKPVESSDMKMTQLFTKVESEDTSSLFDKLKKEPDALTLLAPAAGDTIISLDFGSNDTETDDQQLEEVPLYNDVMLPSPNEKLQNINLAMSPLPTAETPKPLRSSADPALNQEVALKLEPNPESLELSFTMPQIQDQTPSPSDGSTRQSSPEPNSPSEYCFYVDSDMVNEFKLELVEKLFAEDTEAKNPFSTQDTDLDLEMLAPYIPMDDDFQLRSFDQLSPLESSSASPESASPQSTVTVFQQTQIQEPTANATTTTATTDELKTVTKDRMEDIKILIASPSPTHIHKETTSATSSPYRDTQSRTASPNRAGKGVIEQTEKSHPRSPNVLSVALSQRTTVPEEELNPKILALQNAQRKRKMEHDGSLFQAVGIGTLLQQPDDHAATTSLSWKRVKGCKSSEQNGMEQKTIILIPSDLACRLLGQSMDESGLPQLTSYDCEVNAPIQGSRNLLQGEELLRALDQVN
# Chain of Paired box protein Pax-6 (Homo sapiens) (P26367 whole entry, looked up): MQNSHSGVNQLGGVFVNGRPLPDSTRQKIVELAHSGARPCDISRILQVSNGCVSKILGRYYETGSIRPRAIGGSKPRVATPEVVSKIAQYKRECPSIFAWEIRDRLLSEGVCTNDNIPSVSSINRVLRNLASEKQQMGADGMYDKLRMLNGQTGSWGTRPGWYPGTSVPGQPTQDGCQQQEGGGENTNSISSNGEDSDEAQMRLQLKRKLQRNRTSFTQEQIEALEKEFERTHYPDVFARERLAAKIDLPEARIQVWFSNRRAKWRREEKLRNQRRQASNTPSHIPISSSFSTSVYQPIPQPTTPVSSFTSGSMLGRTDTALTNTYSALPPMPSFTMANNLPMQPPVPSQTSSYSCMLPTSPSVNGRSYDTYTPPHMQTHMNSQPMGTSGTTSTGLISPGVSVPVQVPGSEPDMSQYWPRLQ
smiles,measurement,setting,value
NC(=O)C(F)(F)C(F)(F)F,outcome,[1],inactive
same,outcome,[2],inactive
same,outcome,[3],inactive
same,outcome,[4],inactive
same,outcome,[5],inactive
same,outcome,[6],inactive
same,outcome,[7],inactive
same,outcome,[8],inactive
same,outcome,[9],inactive
same,outcome,[10],inactive
same,outcome,[11],inactive
same,outcome,[12],inactive
same,outcome,[13],inactive
same,outcome,[14],inactive
same,outcome,[15],inactive
same,outcome,[16],inactive
same,outcome,[17],inactive
same,outcome,[18],inactive
same,outcome,[19],inactive
same,outcome,[20],inactive
CCCCC(CC)COC(=O)c1c(Br)c(Br)c(Br)c(Br)c1C(=O)OCC(CC)CCCC (centres undefined),outcome,[1],inactive
same,outcome,[2],inactive
same,outcome,[3],inactive
same,outcome,[4],inactive
same,outcome,[5],inactive
same,outcome,[6],inactive
same,outcome,[7],inactive
same,outcome,[8],inactive
same,outcome,[9],inactive
same,outcome,[10],inactive
same,AC50,[11],19.9 µM (active)
same,outcome,[12],inactive
same,outcome,[13],inactive
same,outcome,[14],inactive
same,outcome,[15],inactive
same,outcome,[16],inactive
same,outcome,[17],inactive
same,outcome,[18],inactive
same,outcome,[19],inactive
same,outcome,[20],inactive
O=S(=O)(F)C(F)(F)C(F)(F)C(F)(F)C(F)(F)C(F)(F)C(F)(F)C(F)(F)C(F)(F)F,outcome,[1],inactive
same,outcome,[2],inactive
same,outcome,[3],inactive
same,outcome,[4],inactive
same,outcome,[5],inactive
same,outcome,[6],inactive
same,outcome,[7],inactive
same,outcome,[8],inactive
same,outcome,[9],inactive
same,outcome,[10],inactive
same,outcome,[11],inactive
same,outcome,[12],inactive
same,outcome,[13],inactive
same,outcome,[15],inactive
same,outcome,[16],inactive
same,outcome,[17],inactive
same,outcome,[18],inactive
same,outcome,[19],inactive
same,outcome,[20],inactive
CN(C)C(=O)Cl,outcome,[1],inactive
same,outcome,[2],inactive
same,outcome,[3],inactive
same,outcome,[4],inactive
same,outcome,[5],inactive
same,outcome,[6],inactive
same,outcome,[7],inactive
same,outcome,[8],inactive
same,outcome,[9],inactive
same,outcome,[10],inactive
same,outcome,[12],inactive
same,outcome,[13],inactive
same,outcome,[14],inactive
same,outcome,[15],inactive
same,outcome,[16],inactive
same,outcome,[17],inactive
same,outcome,[18],inactive
same,outcome,[19],inactive
same,outcome,[20],inactive
C=CC(=O)OCC(F)(F)C(F)F,outcome,[1],inactive
same,AC50,[2],150 µM (active)
same,outcome,[3],inactive
same,outcome,[4],inactive
same,outcome,[5],inactive
same,outcome,[6],inactive
same,outcome,[7],inactive
same,AC50,[8],117 µM (active)
same,outcome,[9],inactive
same,outcome,[10],inactive
same,outcome,[12],inactive
same,outcome,[13],inactive
same,outcome,[14],inactive
same,outcome,[15],inactive
same,outcome,[16],inactive
same,outcome,[17],inactive
same,outcome,[18],inactive
same,AC50,[19],89.3 µM (active)
same,outcome,[20],inactive
Clc1ccc(Oc2ccccc2)cc1,outcome,[1],inactive
same,outcome,[2],inactive
same,outcome,[3],inactive
same,outcome,[4],inactive
same,outcome,[5],inactive
same,outcome,[6],inactive
same,outcome,[7],inactive
same,outcome,[8],inactive
same,outcome,[9],inactive
same,outcome,[10],inactive
same,outcome,[11],inactive
same,outcome,[12],inactive
same,outcome,[13],inactive
same,outcome,[15],inactive
same,outcome,[16],inactive
same,outcome,[18],inactive
same,outcome,[19],inactive
same,outcome,[20],inactive
O=c1ssc(Cl)c1Cl,outcome,[1],inactive
same,AC50,[2],48.6 µM (active)
same,outcome,[3],inactive
same,outcome,[4],inactive
same,outcome,[5],inactive
same,outcome,[6],inactive
same,AC50,[7],61.2 µM (active)
same,AC50,[8],49.6 µM (active)
same,AC50,[9],50.3 µM (active)
same,AC50,[10],62.5 µM (active)
same,outcome,[11],inactive
same,outcome,[12],inactive
same,outcome,[13],inactive
same,AC50,[15],51.6 µM (active)
same,outcome,[16],inactive
same,outcome,[17],inactive
same,outcome,[18],inactive
same,AC50,[19],53 µM (active)
same,outcome,[20],inactive
